According to PubChem BioAssay (EPA / NIEHS):
Inconclusive results are not listed. Activity calls are given as the source filed them. How the source made its calls, unless noted: active means hit-call score of the fitted dose curve at least 0.9, where 1 is the maximum; inconclusive means response in the unintended direction; inactive means score below 0.9.

Tests used:
[1] = read-out: glucuronosyltransferase (UGT1A1), UGT1A1 (gene 54658); test: CLD_UGT1A1_24hr: CellzDirect (CLD) Gene Expression Assay for glucuronosyltransferase (UGT1A1) at 24 hours (AID 2283696)
How it was run: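 UGT1A1 transcript induction was measured by quantitative nuclease protection assay (chemiluminescence) in human hepatocyte cultures 24 h after daily fresh dosing, with 0.2% DMSO as vehicle and baseline.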

[2] = read-out: ABC Transporter (ABCB11), ABCB11 (gene 8647); test: CLD_ABCB11_48hr: CellzDirect (CLD) Gene Expression Assay for ABC Transporter (ABCB11) at 48 hours (AID 2283697)
How it was run: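 Induction of ABCB11 mRNA relative to 0.2% DMSO, measured at 48 h by qNPA chemiluminescence. Cultured human hepatocytes (two donors) received fresh dosing solutions at several concentrations on two consecutive days.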

[3] = read-out: Cytochrome P450 3A4 (Homo sapiens) (UniProt P08684); test: CLD_CYP3A4_48hr: CellzDirect (CLD) Gene Expression Assay for xenobiotic metabolism (CYP3A4) at 48 hours (AID 2283698)
How it was run: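 CYP3A4 induction read by qNPA chemiluminescence after 48 h, with fresh dosing solutions on consecutive days, in cultured human hepatocytes (two donors). Vehicle 0.2% DMSO as baseline; microscopy-based cytotoxicity annotated yes/no alongside data.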

[4] = CLD_ACTIN_48hr: CellzDirect (CLD) Gene Expression Assay for Baseline Control (Actin) at 48 hours (AID 2283702)
How it was run: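 Background-control actin mRNA read by qNPA chemiluminescence at 48 h. Human hepatocyte cultures from two donors received fresh multi-concentration chemical doses daily for two days; 0.2% DMSO served as vehicle baseline.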

[5] = read-out: Broad substrate specificity ATP-binding cassette transporter ABCG2 (Homo sapiens) (UniProt Q9UNQ0); test: CLD_ABCG2_48hr: CellzDirect (CLD) Gene Expression Assay for ABC Transporter (ABCG2) at 48 hours (AID 2283704);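 on AC50: potency for induction of ABCG2 mRNA above the DMSO baseline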
How it was run: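 ABCG2 transcript measured at 48 h by quantitative nuclease protection (chemiluminescent) and fitted for increase relative to 0.2% DMSO. Hepatocyte cultures from separate donors got fresh compound daily over two days; morphology annotated cytotoxicity.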

[6] = read-out: Glyceraldehyde-3-phosphate dehydrogenase (Homo sapiens) (UniProt P04406); test: CLD_GAPDH_48hr: CellzDirect (CLD) Gene Expression Assay for Baseline Control (Glyceraldehyde 3-phosphate dehydrogenase) at 48 hours (AID 2283706);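 further: active means higher GAPDH mRNA than DMSO vehicle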
How it was run: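 GAPDH baseline-control readout: qNPA chemiluminescent mRNA quantitation in human liver primary cells 48 h after daily dosing on two consecutive days, vehicle 0.2% DMSO; gain of signal fitted against DMSO, cytotoxicity flagged by phase-contrast morphology.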

[7] = read-out: alkyl and aryl transferase (GSTA2), GSTA2 (gene 2939); test: CLD_GSTA2_48hr: CellzDirect (CLD) Gene Expression Assay for alkyl and aryl transferase (GSTA2) at 48 hours (AID 2283708);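 further: active means mRNA induction above DMSO vehicle baseline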
How it was run: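 GSTA2 mRNA quantified by qNPA chemiluminescence in human primary hepatocyte lysates after 48 h of daily fresh chemical dosing. Increases fitted against 0.2% DMSO vehicle baseline; cytotoxicity from morphology annotated yes/no.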

[8] = CEETOX_H295R_MTT_cell_viability: Viability Assessment in the CeeTox HT-H295R MTT Assay (AID 2283718; active means hit-call score of the fitted dose curve at least 0.9, where 1 is the maximum; inactive means score below 0.9;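 on AC50: curve fitted both ways so AC50 may mark viability loss or gain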)
How it was run: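 Human H295R adrenal cells, prestimulated 48 h with 10 uM forskolin, were exposed 48 h to chemicals in 0.1% DMSO. Viability was measured in the same wells by MTT (0.5 mg/ml, 4 h, 37 C), absorbance 570/650 nm, as percent of controls.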

[9] = STM_H9_OrnithineISnorm_perc: Stemina devTOX quickPredict H9 human embryonic stem cell (hESC)-based Assay for Ornithine (ORN) Metabolite Biomarker, Normalized (AID 2283712; active means hit-call score of the fitted dose curve at least 0.9, where 1 is the maximum; inactive means score below 0.9;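 further: ornithine released into spent medium during last day measured by mass spectrometry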)
How it was run: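 Metabolite endpoint from spent media of pluripotent H9 cells treated 72 h with daily re-feeding; ornithine measured by UPLC-HRMS against its 13C spike-in and referenced to the median 0.1% DMSO vehicle response.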

[10] = STM_H9_CystineISnorm_perc: Stemina devTOX quickPredict H9 human embryonic stem cell (hESC)-based Assay for Cystine (CYSS) Metabolite Biomarker, Normalized (AID 2283713; active means hit-call score of the fitted dose curve at least 0.9, where 1 is the maximum; inactive means score below 0.9)
How it was run: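 Normalized cystine level in conditioned medium from the final 24h of a 72h treatment of pluripotent H9 cells (daily media and compound renewal). Quantified by UPLC-HRMS with C13-labeled internal standard; scaled to median of 0.1% DMSO vehicle wells.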

[11] = read-out: Cytochrome P450 2C9 (Homo sapiens) (UniProt P11712); test: CLD_CYP2C9_48hr: CellzDirect (CLD) Gene Expression Assay for xenobiotic metabolism (CYP2C9) at 48 hours (AID 2283701; active means hit-call score of the fitted dose curve at least 0.9, where 1 is the maximum; inactive means score below 0.9)
How it was run: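 mRNA level measured by quantitative nuclease protection (S1 digestion, chemiluminescent detection) in lysates of human primary hepatocytes exposed 48 h with daily re-dosing. Induction fitted positively versus 0.2% DMSO; morphology-based cytotoxicity flagged yes/no.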

[12] = read-out: xenobiotic metabolism (CYP1A1), CYP1A1 (gene 1543); test: CLD_CYP1A1_48hr: CellzDirect (CLD) Gene Expression Assay for xenobiotic metabolism (CYP1A1) at 48 hours (AID 2283705)
How it was run: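 CYP1A1 transcript measured by quantitative nuclease protection (chemiluminescent) 48 h after two daily treatments of human hepatocyte cultures, versus 0.2% DMSO. Morphology-based cytotoxicity flags accompany data; two donor preparations used.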

[13] = read-out: Cytochrome P450 2C19 (Homo sapiens) (UniProt P33261); test: CLD_CYP2C19_48hr: CellzDirect (CLD) Gene Expression Assay for xenobiotic metabolism (CYP2C19) at 48 hours (AID 2283700);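 further: fitted upward so actives raise CYP2C19 mRNA above the 0.2% DMSO vehicle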
How it was run: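 CYP2C19 mRNA induction read by chemiluminescent quantitative nuclease protection assay after 48 h, with fresh compound added daily for two days to cultured human liver hepatocytes. Activity fitted upward against 0.2% DMSO vehicle.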

[14] = system: Thyroperoxidase (TPO), gene 445522; test: CCTE_Simmons_GUA_TPO: CCTE's Guaiacol Assay for Thyroperoxidase (TPO) Inhibition, Simmons Lab (AID 2283750)
How it was run: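 Porcine thyroid microsomes (25 ug) in 200mM potassium phosphate, preincubated 30 s at 37C with compound (8 concentrations, 5 nM–87.5 uM) and 35mM guaiacol; 1mM H2O2 starts reaction. Absorbance change at 450nm over first 80 s; loss of signal versus DMSO, three replicates.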

[15] = read-out: xenobiotic metabolism (CYP1A2), CYP1A2 (gene 1544); test: CLD_CYP1A2_48hr: CellzDirect (CLD) Gene Expression Assay for xenobiotic metabolism (CYP1A2) at 48 hours (AID 2283703)
How it was run: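 Cytotoxicity was flagged yes/no from morphology, while CYP1A2 transcript induction was detected by qNPA chemiluminescence after a 48-hour exposure. Human primary hepatocyte cultures from separate donors received fresh dosing solutions daily over two days, with 0.2% DMSO as vehicle and baseline.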

[16] = read-out: glucuronosyltransferase (UGT1A1), UGT1A1 (gene 54658); test: CLD_UGT1A1_48hr: CellzDirect (CLD) Gene Expression Assay for glucuronosyltransferase (UGT1A1) at 48 hours (AID 2283709);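 further: actives increase expression relative to DMSO so potency refers to induction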
How it was run: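 Quantitative nuclease protection assay (chemiluminescent) for UGT1A1 mRNA at 48 h in human hepatocyte cultures from two donors, redosed daily with fresh solutions. Induction fitted relative to 0.2% DMSO; phase-contrast morphology annotated cytotoxicity.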

[17] = STM_H9_OrnCyssISnorm_ratio: Stemina devTOX quickPredict H9 human embryonic stem cell (hESC)-based Assay for Ornithine (ORN):Cystine (CYSS) Ratio (AID 2283714)
How it was run: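 UPLC-HRMS of spent media: ORN/CYSS ratio of internal-standard-normalized percentages, DMSO (0.1%) baseline. Pluripotent H9 hESCs, 72h exposure, daily re-dosing with fresh media; last 24h media collected.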

[18] = Tanguay_ZF_120hpf_ActivityScore_legacy: (Legacy) Oregon State University Tanguay Lab 120 Hour Post-fertilization zebrafish Assay Score for Activity (AID 2283742)
How it was run: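 Dechorionated 5D embryos, one per well, static exposure 6–120 hpf, 28C, sealed and dark; final DMSO 0.64% (vol/vol). Brightfield binary scoring of mortality plus 18 endpoints; gain-of-signal fit versus DMSO baseline.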

Measured: AC50

Broad substrate specificity ATP-binding cassette transporter ABCG2 (Homo sapiens), sequence (Q9UNQ0 whole entry, looked up): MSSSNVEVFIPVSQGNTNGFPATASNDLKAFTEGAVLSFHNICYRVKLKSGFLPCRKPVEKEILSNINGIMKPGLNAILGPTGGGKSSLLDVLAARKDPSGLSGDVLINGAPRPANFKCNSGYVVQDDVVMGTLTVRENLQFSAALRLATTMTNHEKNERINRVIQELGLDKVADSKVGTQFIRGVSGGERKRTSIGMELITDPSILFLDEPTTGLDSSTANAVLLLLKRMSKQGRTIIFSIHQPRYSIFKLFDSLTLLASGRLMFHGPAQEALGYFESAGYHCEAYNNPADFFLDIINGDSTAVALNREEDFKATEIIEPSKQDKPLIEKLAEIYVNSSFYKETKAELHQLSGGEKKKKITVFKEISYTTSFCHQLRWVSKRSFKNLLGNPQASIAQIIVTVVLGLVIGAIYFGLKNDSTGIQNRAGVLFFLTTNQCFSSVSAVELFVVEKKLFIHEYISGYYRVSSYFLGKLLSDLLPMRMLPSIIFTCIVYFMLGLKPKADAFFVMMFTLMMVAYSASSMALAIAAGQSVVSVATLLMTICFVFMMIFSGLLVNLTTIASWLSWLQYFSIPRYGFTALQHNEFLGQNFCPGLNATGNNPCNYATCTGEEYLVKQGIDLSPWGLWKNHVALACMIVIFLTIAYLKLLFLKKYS
Glyceraldehyde-3-phosphate dehydrogenase (Homo sapiens), sequence (P04406 whole entry, looked up): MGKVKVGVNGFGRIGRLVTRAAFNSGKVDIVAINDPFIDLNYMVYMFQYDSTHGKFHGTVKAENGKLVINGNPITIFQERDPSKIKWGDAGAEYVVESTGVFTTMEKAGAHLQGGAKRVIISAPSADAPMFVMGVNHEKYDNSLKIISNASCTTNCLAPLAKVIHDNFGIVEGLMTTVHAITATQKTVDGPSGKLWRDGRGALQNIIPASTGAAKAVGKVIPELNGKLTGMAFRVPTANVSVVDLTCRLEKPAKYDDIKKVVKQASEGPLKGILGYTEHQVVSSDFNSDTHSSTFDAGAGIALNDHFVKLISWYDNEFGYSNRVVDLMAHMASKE
Cytochrome P450 3A4 (Homo sapiens), sequence (P08684 whole entry, looked up): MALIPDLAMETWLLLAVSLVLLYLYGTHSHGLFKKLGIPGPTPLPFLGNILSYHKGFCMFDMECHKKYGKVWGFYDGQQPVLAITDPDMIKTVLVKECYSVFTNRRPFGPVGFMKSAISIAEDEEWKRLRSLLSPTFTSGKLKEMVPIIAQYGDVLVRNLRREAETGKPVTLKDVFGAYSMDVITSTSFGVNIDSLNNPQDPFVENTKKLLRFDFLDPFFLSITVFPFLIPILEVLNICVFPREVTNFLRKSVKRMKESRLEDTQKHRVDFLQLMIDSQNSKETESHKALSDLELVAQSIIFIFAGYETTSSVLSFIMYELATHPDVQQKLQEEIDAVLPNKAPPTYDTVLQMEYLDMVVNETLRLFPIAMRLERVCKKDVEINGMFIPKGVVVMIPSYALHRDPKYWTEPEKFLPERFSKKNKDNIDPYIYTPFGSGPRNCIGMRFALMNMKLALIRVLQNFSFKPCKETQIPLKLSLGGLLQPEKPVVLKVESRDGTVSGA
Cytochrome P450 2C19 (Homo sapiens), sequence (P33261 whole entry, looked up): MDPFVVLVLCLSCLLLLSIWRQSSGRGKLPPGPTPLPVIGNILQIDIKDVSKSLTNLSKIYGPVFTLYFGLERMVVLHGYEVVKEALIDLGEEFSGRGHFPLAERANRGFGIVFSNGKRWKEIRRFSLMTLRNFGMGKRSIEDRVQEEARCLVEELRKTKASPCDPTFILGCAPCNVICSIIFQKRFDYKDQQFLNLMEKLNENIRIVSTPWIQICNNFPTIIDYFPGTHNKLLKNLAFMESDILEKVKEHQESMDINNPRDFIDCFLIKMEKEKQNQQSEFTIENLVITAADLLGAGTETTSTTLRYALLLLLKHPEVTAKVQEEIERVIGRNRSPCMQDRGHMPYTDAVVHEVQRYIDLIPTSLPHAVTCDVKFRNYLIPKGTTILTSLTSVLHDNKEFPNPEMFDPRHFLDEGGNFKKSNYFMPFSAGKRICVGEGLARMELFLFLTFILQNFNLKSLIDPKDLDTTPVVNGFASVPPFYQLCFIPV

CCS(=O)(=O)c1cccnc1S(=O)(=O)NC(=O)Nc1nc(OC)cc(OC)n1
inactive: [1] | [2] | [4] | [5] | [6] | [7] | [8]
active: [3] 20 µM

CCOCN(C(=O)CCl)c1c(C)cccc1CC
active: [3] 2.16 µM | [7] 20 µM
inactive: [1] | [2] | [4] | [5] | [9] | [10]

COC(=O)c1ccccc1S(=O)(=O)NC(=O)N(C)c1nc(C)nc(OC)n1
inactive: [1] | [2] | [11] | [6] | [7]

O=[N+]([O-])c1c(Cl)c(Cl)c(Cl)c(Cl)c1Cl
inactive: [1] | [11] | [4] | [5] | [7] | [8]
active: [3] 3.39 µM

CN1CSC(=S)N(C)C1
inactive: [1] | [11] | [5] | [12] | [6] | [7]

N#CN
inactive: [13] | [11] | [4] | [5] | [6] | [7]

O=C(O)CCCOc1ccc(Cl)cc1Cl
inactive: [1] | [13] | [11] | [4] | [5]

COc1nn(CSP(=S)(OC)OC)c(=O)s1
inactive: [1] | [8]

CNC(=O)CSP(=S)(OC)OC
inactive: [1] | [13] | [4] | [5] | [8] | [14]

OCCOc1ccccc1
inactive: [1] | [13] | [4] | [7]

[2H]C1([2H])[n+]2ccccc2-c2cccc[n+]2C1([2H])[2H]
inactive: [15] | [5] | [6] | [7]

COC(=O)c1ccccc1CS(=O)(=O)NC(=O)Nc1nc(OC)cc(OC)n1
inactive: [1] | [13] | [11] | [5] | [6] | [7] | [16]

CCC(C)(NC(=O)c1cc(Cl)c(C)c(Cl)c1)C(=O)CCl (stereo not drawn)
active: [3] 2.52 µM | [15] 20 µM | [9] 19.6 µM | [10] 23.9 µM | [17] 22.9 µM
inactive: [1] | [11] | [4] | [7]

CC1(c2ccc(Oc3ccccc3)cc2)OC(=O)N(Nc2ccccc2)C1=O (stereo not drawn)
inactive: [3] | [4] | [5] | [6] | [7] | [18]
active: [15] 0.661 µM | [9] 4.54 µM | [10] 2.42 µM | [17] 3.15 µM

O=C(Nc1ccccc1)Nc1cnns1
inactive: [2] | [3] | [13] | [5] | [7] | [9]
active: [10] 58.7 µM | [17] 58.3 µM | [8] 65.5 µM

CC[C@H](C)[C@H]1O[C@]2(C=C[C@@H]1C)C[C@@H]1C[C@@H](C/C=C(\C)[C@@H](O[C@H]3C[C@H](OC)[C@@H](O[C@H]4C[C@H](OC)[C@@H](O)[C@H](C)O4)[C@H](C)O3)[C@@H](C)/C=C/C=C3\CO[C@@H]4[C@H](O)C(C)=C[C@@H](C(=O)O1)[C@]34O)O2 (tested in a mixture with another compound)
active: [2] 0.206 µM | [5] 3.14 µM
inactive: [13] | [4] | [6] | [7] | [8]
